The panel holds about 83,000 compounds, 20% with a hit somewhere; the sample as a whole holds those more often.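 Cells were grown in 96-well plates and exposed to the test compound at a single concentration for 48 hours; results are reported as percent growth, with values below 10 considered active.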 Activity calls are given as the source filed them.

The test system of this assay is HL-60(TB) leukemia. Briefly: NCI-60 one-dose screen, 48 h (100 = growth as untreated, 0 = no growth, -100 = all killed). The settings on record: 10 µM unless noted.
Regarding `CC(=O)Nc1ccc(-c2cn(-c3cccc(C(=O)Nc4ccc(N5CCN(C)CC5)cc4)c3)nn2)cn1`, the growth is 64.6% (inactive).

As for `N#Cc1c(-c2cccc3ccccc23)cc(-c2cccc(OCC(=O)O)c2)[nH]c1=O`, the growth was 82.2% (inactive).

As for `CN1CCN(/C(=N\c2sc(-c3ccccc3)nc2-c2ccccc2)c2ccccc2)CC1`, the growth was 62.9% (inactive).

(Values after PubChem BioAssay (NCI).)
